Assay results taken from PubChem BioAssay AID1159580 (chemical genetic matrix, 2015).
The whole screen tested about 5,500 compounds, of which about 2,000 (36%) were called active. Roughly 18% stayed inconclusive and do not appear here. No stated cut-off is given here; in the data, active means normalized growth mostly below about 0.91 (no sharp cut-off); inconclusive means no clear call, values can overlap the other calls; inactive means mostly above about 0.92. The list shows a part of the results.

Assay: chemical genetic growth profiling, strain panel (AID 1159580);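 further: tested at 20 µM; growth read once vehicle control cultures reached saturation at 30 °C; 1 = growth at the plate median or of vehicle wells; lower values mean less growth of the strain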
Conditions: growth OD
[1] = S. cerevisiae deletion strains, locus YDL101C, strain DUN1, active compounds read low
[2] = S. cerevisiae deletion strains, locus YHR030C, strain SLT2, active compounds read low

Measured: normalized growth

O=C(Nc1ccccc1)N1CCN(C(c2ccccc2)c2ccccc2)CC1
inactive: S. cerevisiae deletion strains, locus YAL013W, strain DEP1, active compounds read low 0.988 | S. cerevisiae deletion strains, locus YBR229C, strain ROT2, active compounds read low 0.992 | [1] 0.994 | S. cerevisiae deletion strains, locus YDL134C, strain PPH21, active compounds read low 1.01 | S. cerevisiae deletion strains, locus YDR150W, strain NUM1, active compounds read low 1 | S. cerevisiae deletion strains, locus YEL061C, strain CIN8, active compounds read low 0.997 | S. cerevisiae deletion strains, locus YGR078C, strain PAC10, active compounds read low 1 | S. cerevisiae deletion strains, locus YGR229C, strain SMI1, active compounds read low 1 | [2] 0.963 | S. cerevisiae deletion strains, locus YHR087W, strain rtc3, active compounds read low 0.993 | S. cerevisiae deletion strains, locus YJL187C, strain SWE1, active compounds read low 1.01 | S. cerevisiae deletion strains, locus YJR043C, strain POL32, active compounds read low 0.978 | S. cerevisiae deletion strains, locus YJR075W, strain HOC1, active compounds read low 1.02 | S. cerevisiae deletion strains, locus YKL190W, strain CNB1, active compounds read low 0.989 | S. cerevisiae deletion strains, locus YLR039C, strain RIC1, active compounds read low 0.992 | S. cerevisiae deletion strains, locus YLR058C, strain SHM2 (second series), active compounds read low 0.991 | S. cerevisiae deletion strains, locus YLR085C, strain ARP6, active compounds read low 1.06 | S. cerevisiae deletion strains, locus YLR262C, strain YPT6, active compounds read low 0.985 | S. cerevisiae deletion strains, locus YML094W, strain GIM5, active compounds read low 1.04 | S. cerevisiae deletion strains, locus YMR219W, strain ESC1, active compounds read low 1.01 | S. cerevisiae deletion strains, locus YMR263W, strain SAP30, active compounds read low 0.989 | S. cerevisiae deletion strains, locus YNL153C, strain GIM3, active compounds read low 0.994 | S. cerevisiae deletion strains, locus YNL298W, strain CLA4 (second series), active compounds read low 0.966 | S. cerevisiae deletion strains, locus YNL322C, strain KRE1, active compounds read low 1 | S. cerevisiae deletion strains, locus YNR030W, strain Alg12, active compounds read low 0.986 | S. cerevisiae deletion strains, locus YPL055C, strain LGE1, active compounds read low 1.08 | S. cerevisiae deletion strains, locus YPL241C, strain CIN2, active compounds read low 1.03 | S. cerevisiae deletion strains, locus YPR135W, strain CTF4, active compounds read low 0.902 | S. cerevisiae strains, strain wild type, active compounds read low 0.973

O=C(Nc1cc2ccccc2s1)N1CCN(Cc2c(F)cccc2Cl)CC1
inactive: S. cerevisiae deletion strains, locus YAR019C, strain CDC15, active compounds read low 0.994 | S. cerevisiae deletion strains, locus YBL105C, strain PKC1, active compounds read low 0.974 | S. cerevisiae deletion strains, locus YBR135W, strain CKS1, active compounds read low 0.986 | S. cerevisiae deletion strains, locus YBR136W, strain MEC1, active compounds read low 0.973 | S. cerevisiae deletion strains, locus YBR160W, strain CDC28, active compounds read low 0.972 | S. cerevisiae deletion strains, locus YDL017W, strain CDC7, active compounds read low 0.983 | S. cerevisiae deletion strains, locus YDL028C, strain MPS1, active compounds read low 0.988 | [1] 0.982 | S. cerevisiae deletion strains, locus YDL108W, strain KIN28, active compounds read low 0.989 | S. cerevisiae deletion strains, locus YDL132W, strain cdc53, active compounds read low 0.983 | S. cerevisiae deletion strains, locus YDL214C, strain PRR2, active compounds read low 0.938 | S. cerevisiae deletion strains, locus YDR052C, strain DBF4, active compounds read low 0.986 | S. cerevisiae deletion strains, locus YDR054C, strain cdc34, active compounds read low 0.968 | S. cerevisiae deletion strains, locus YDR226W, strain ADK1, active compounds read low 0.979 | S. cerevisiae deletion strains, locus YDR477W, strain SNF1, active compounds read low 0.943 | S. cerevisiae deletion strains, locus YER123W, strain YCK3, active compounds read low 0.946 | S. cerevisiae deletion strains, locus YER133W, strain GLC7, active compounds read low 0.95 | S. cerevisiae deletion strains, locus YFL009W, strain cdc4, active compounds read low 0.981 | S. cerevisiae deletion strains, locus YFL029C, strain CAK1, active compounds read low 0.984 | S. cerevisiae deletion strains, locus YFR003C, strain YPI1, active compounds read low 0.983 | S. cerevisiae deletion strains, locus YFR019W, strain FAB1, active compounds read low 0.958 | S. cerevisiae deletion strains, locus YFR028C, strain CDC14, active compounds read low 0.988 | S. cerevisiae deletion strains, locus YGR040W, strain KSS1, active compounds read low 0.925 | S. cerevisiae deletion strains, locus YGR052W, strain FMP48, active compounds read low 0.986 | S. cerevisiae deletion strains, locus YGR092W, strain DBF2, active compounds read low 0.972 | [2] 0.938 | S. cerevisiae deletion strains, locus YHR079C, strain IRE1, active compounds read low 0.934 | S. cerevisiae deletion strains, locus YHR082C, strain KSP1, active compounds read low 0.982 | S. cerevisiae deletion strains, locus YHR205W, strain SCH9, active compounds read low 0.972 | S. cerevisiae deletion strains, locus YIL147C, strain SLN1, active compounds read low 0.982 | S. cerevisiae deletion strains, locus YJL095W, strain BCK1, active compounds read low 0.927 | S. cerevisiae deletion strains, locus YJL128C, strain PBS2, active compounds read low 0.965 | S. cerevisiae deletion strains, locus YJL157C, strain FAR1, active compounds read low 0.913 | S. cerevisiae deletion strains, locus YJR016C, strain ILV3, active compounds read low 0.997 | S. cerevisiae deletion strains, locus YJR066W, strain TOR1 (second series), active compounds read low 0.904 | S. cerevisiae deletion strains, locus YJR066W, strain TOR1, active compounds read low 0.979 | S. cerevisiae deletion strains, locus YKL048C, strain ELM1, active compounds read low 0.983 | S. cerevisiae deletion strains, locus YKL067W, strain YNK1, active compounds read low 0.946 | S. cerevisiae deletion strains, locus YKL101W, strain HSL1, active compounds read low 0.918 | S. cerevisiae deletion strains, locus YKL193C, strain SDS22, active compounds read low 0.986 | S. cerevisiae deletion strains, locus YKL203C, strain TOR2, active compounds read low 0.975 | S. cerevisiae deletion strains, locus YLR133W, strain CKI1, active compounds read low 0.928 | S. cerevisiae deletion strains, locus YLR403W, strain SFP1, active compounds read low 0.906 | S. cerevisiae deletion strains, locus YML070W, strain DAK1, active compounds read low 0.915 | S. cerevisiae deletion strains, locus YMR001C, strain CDC5, active compounds read low 0.984 | S. cerevisiae deletion strains, locus YMR205C, strain PFK2 (second series), active compounds read low 0.95 | S. cerevisiae deletion strains, locus YMR277W, strain FCP1, active compounds read low 0.983 | S. cerevisiae deletion strains, locus YNL006W, strain LST8, active compounds read low 0.989 | S. cerevisiae deletion strains, locus YNL020C, strain ARK1, active compounds read low 0.928 | S. cerevisiae deletion strains, locus YNL161W, strain CBK1, active compounds read low 0.988 | S. cerevisiae deletion strains, locus YNL183C, strain NPR1, active compounds read low 0.944 | S. cerevisiae deletion strains, locus YNL207W, strain RIO2, active compounds read low 0.976 | S. cerevisiae deletion strains, locus YNL222W, strain SSU72, active compounds read low 0.988 | S. cerevisiae deletion strains, locus YNL307C, strain MCK1 (second series), active compounds read low 0.961 | S. cerevisiae deletion strains, locus YOL078W, strain AVO1, active compounds read low 0.982 | S. cerevisiae deletion strains, locus YOL136C, strain PFK27, active compounds read low 0.911 | S. cerevisiae deletion strains, locus YOR061W, strain CKA2, active compounds read low 0.952 | S. cerevisiae deletion strains, locus YOR119C, strain RIO1, active compounds read low 0.993 | S. cerevisiae deletion strains, locus YOR231W, strain MKK1, active compounds read low 0.877 | S. cerevisiae deletion strains, locus YOR329C, strain SCD5, active compounds read low 0.972 | S. cerevisiae deletion strains, locus YPL031C, strain PHO85, active compounds read low 0.942 | S. cerevisiae deletion strains, locus YPL153C, strain RAD53, active compounds read low 0.917 | S. cerevisiae deletion strains, locus YPL204W, strain HRR25, active compounds read low 0.915 | S. cerevisiae deletion strains, locus YPL209C, strain IPL1, active compounds read low 0.976 | S. cerevisiae deletion strains, locus YPL256C, strain CLN2, active compounds read low 0.888 | S. cerevisiae deletion strains, locus YPR025C, strain CCL1, active compounds read low 0.986 | S. cerevisiae deletion strains, locus YPR106W, strain ISR1, active compounds read low 0.962 | S. cerevisiae deletion strains, locus YPR111W, strain DBF20, active compounds read low 0.962 | S. cerevisiae deletion strains, strain NNK1, active compounds read low 0.972 | S. cerevisiae deletion strains, strain TSCII, active compounds read low 0.986
active: S. cerevisiae deletion strains, locus YLR113W, strain HOG1, active compounds read low 0.853
